This is a sample that favours compounds with a hit; in the whole collection about 0.52% have one here.
PINK1 modulator: modulators of PINK1 expression. 0.2% of 410,000 active. Potency, µM (doses to about 76.6 µM), for inactives: at the highest dose activation (PINK1 increase), most hits filed as activators. PINK1 immunofluorescence, high-content cytometry, 24 h. AID 624263; active = well fitted activation curve with a large enough effect; inconclusive = small, poorly fitted or top-dose-only effect; cell line not stated here; note: potency is the fitted concentration of half-maximal effect; % of control where 0% means no effect; nearly all actives have a fitted effect of over 65% in size
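Decision-based qHTS: stable cells, 24 h exposure to five compound concentrations, CCCP as control. Fixed cells stained for PINK1 plus nuclear, mitochondrial and cell markers, cytometer read.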
Vif-APOBEC3G blk: Vif-A3G binding inhibition. Q9HC16. HeLa A3G-eYFP + Vif (tagged APOBEC3G with the HIV-1 protein that degrades it), YFP fluorescence, overnight. Potency, µM (titrated, usually from 46.1 µM), for inactives: at the top dose activity, negative = active, most hits filed as inhibitors. 0.076% of 410,000 active; note: potency is the fitted concentration of half-maximal effect; % is set by controls: 0 for no effect and ±100 for the full control effect; nearly all actives have a fitted effect of over 60% in size
Target sequence (Q9HC16 whole entry, looked up): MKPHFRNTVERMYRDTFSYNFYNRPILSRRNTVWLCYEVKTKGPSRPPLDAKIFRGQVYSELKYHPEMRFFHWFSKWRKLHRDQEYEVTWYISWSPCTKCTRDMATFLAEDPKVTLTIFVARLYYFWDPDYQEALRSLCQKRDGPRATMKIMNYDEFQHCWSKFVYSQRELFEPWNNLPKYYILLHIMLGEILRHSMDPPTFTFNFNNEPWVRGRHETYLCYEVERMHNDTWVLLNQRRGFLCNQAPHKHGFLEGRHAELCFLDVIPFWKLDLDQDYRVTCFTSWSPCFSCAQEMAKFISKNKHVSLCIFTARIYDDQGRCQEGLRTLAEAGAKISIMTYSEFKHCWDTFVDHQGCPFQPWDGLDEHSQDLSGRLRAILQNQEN
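Read-out is eYFP fluorescence (Ex 488/Em 500-530) from Vif-expressing HeLa A3G-eYFP cells; more signal means A3G escaped Vif-mediated degradation. Cells plated overnight, compound pinned in, incubated overnight at 37 deg C.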
Vif-A3F inh: Vif-A3F binding inhibition | 0.2% of 390,000 active | HeLa A3F-eYFP + Vif (tagged APOBEC3F with the HIV-1 protein that degrades it), YFP fluorescence increase | Potency, µM (top dose mostly 46.1 µM), inactives show top-dose activity, negative = active; note: potency is the fitted concentration of half-maximal effect; % of control where 0% means no effect; nearly all actives have a fitted effect of over 65% in size
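HeLa cells stably expressing A3F-eYFP plus Vif, plated and incubated overnight at 37 deg C, then exposed to compounds overnight at 37 deg C. Blocked degradation read as raised yellow fluorescence (Ex 488/Em 500-530).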
TRPML1 agonist: human mucolipin-1 channel agonism | Q9GZU1 | TRPML1-expressing cells, Ca2+ dye fluorescence, FDSS | activation, % (no concentration beside the values) | 0.12% of 410,000 active | AID 624414; in the data active = activation above about 50%; inconclusive = mostly about 30% to 49%; note: 0% is about no effect
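Calcium fluorescence on an FDSS kinetic reader gave the read-out. Tet-induced TRPML1-DL cells were plated overnight, dye-loaded (Ca8 with quencher, 45-90 min, room temperature, dark), then read 110 s after compound addition, and again 110 s after 4uM final 54-4 (EC80).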
TRPML1 blocker: blocks the human TRPML1 channel. activity change, negative = inhibition, % (test concentration not listed). TRPML1-inducible cells, Ca2+ dye fluorescence, FDSS; hits give low values; inhibition of EC80 agonist-evoked calcium signal. 0.02% of 390,000 active. Q9GZU1; in the data active = activity change below about -50%; inconclusive = between about -30% and that limit;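 note: stimulus is agonist 54-4 at its EC80 concentration; % is set by controls: 0 for no effect and ±100 for the full control effect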
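Tet-induced TRPML1-DL cells loaded with Ca8 no-wash calcium dye were read kinetically on FDSS. Compound addition was followed by EC80 agonist 54-4 (4 uM final); inhibition was read over 110 s.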
The depositor's hits bear a star; i = inactive; ? = inconclusive; . = no result given; [ ] = another dose, or the depositor's remark. Unless noted, calls come from the whole dose curve; as a rule, active = well fitted curve in the direction sought with a large enough effect; inconclusive = small, poorly fitted or top-dose-only effect, or another doubt; inactive = no such curve, though single readings can be large; an effect the other way counts as inactive or inconclusive.

SMILES	PINK1 modulator	Vif-APOBEC3G blk	Vif-A3F inh	TRPML1 agonist	TRPML1 blocker
CNC(=O)c1[nH]nc2c1CCc1ccccc1-2	-1%	0%	?	-1	15
COc1cc(NC(=O)C2CCN(S(=O)(=O)c3c(C)noc3/C=C/c3ccccc3F)CC2)cc(OC)c1OC	2%	-5%	7%	0	29
Cc1ccc(O)c(NC(=O)c2cc(-c3ccccc3O)no2)c1	2%	?	11µM*	1	8
CC(=O)c1ccc(Nc2nc3ccccc3nc2NS(=O)(=O)c2cccs2)cc1	40µM*	-6%	15%	0	13
CCCC[n+]1c(/C=C/c2ccc(N(C)C)cc2)sc2ccccc21	5µM*	0%	.	4	.
CCOc1cc(/C=C2/C(=N)N3C(=NC2=O)SN=C3S(C)(=O)=O)ccc1OS(=O)(=O)c1ccccc1	3%	-2%	6%	2	-10
Cc1cccc(Cc2ncc(C(F)(F)F)cc2Cl)c1	3%	1%	4%	1	-8
C[C@@H]1CN([C@H](C)CO)C(=O)Cc2cc(NC(=O)Cn3cnnn3)ccc2O[C@@H]1CN(C)Cc1ccc(Cl)c(Cl)c1	0%	-6%	5%	0	0
COc1ccc(NC(=O)c2sc3nc(-c4cccnc4)ccc3c2N)cc1OC	2%	?	5.6µM*	0	-13
N=c1n(CC(=O)c2ccc([N+](=O)[O-])cc2)c2ccccc2n1Cc1ccccc1	?	?	13µM*	0	5
CC(C)NC(=S)N/N=C/c1sc(N2CCCCC2)nc1-c1cccs1	0%	?	11µM*	1	4
O=C1c2ccccc2C(=O)N1c1cccc(O)c1	0%	1%	.	-1	.
CN(C)S(=O)(=O)n1cc(/C=C(\NC(=O)c2ccccc2F)C(=O)N2CCCCC2)c2ccccc21	8%	1%	1%	-1	42
O=S(=O)(Nc1nc2ccccc2nc1OCC(F)(F)F)c1cccs1	1%	-5%	25µM*	0	8
CN1CCc2c(sc3c2C(=O)NC(c2ccc(-c4ccc(Cl)cc4)o2)N3)C1 (centres undefined)	8%	?	28µM*	1	20
Cc1cc(C)cc(OCc2cc(=O)n3c4c(sc3n2)CCCC4)c1	-1%	-3%	5%	0	-22
COc1ccccc1Nc1nnc(SCC(=O)NC(=O)Nc2ccc3c(c2)OCCO3)s1	11µM*	-9%	-27%	0	-16
NNC(=S)Nc1c(F)cc(F)cc1Br	2%	0%	11µM*	0	17
CCc1cccc2c(C(=O)CSc3nnc(C4CC4)o3)c[nH]c12	15%	-2%	-12%	1	4
CN1CC=C2C(C#N)=C(N)C(C#N)(C#N)C(CCc3ccccc3)C2C1 (centres undefined)	?	-14%	-13%	2	-7
COc1ccccc1NS(=O)(=O)c1ccc(C(=O)N2CCN(c3ccccn3)CC2)cc1	3%	2%	-16%	0	28
COc1ccc(N=Cc2ccccc2O)cc1	1%	1%	2%	0	-16
CS(=O)(=O)N1CCC(C(=O)N2CCN(C(c3ccccc3)c3ccccc3)CC2)CC1	-1%	-1%	13%	0	-8
COc1cc(/C=C2/SC(=Nc3ccc(O)cc3)NC2=O)ccc1O	1%	?	25µM*	.	.
NC1=NC(=O)/C(=C/c2ccccc2OCC(=O)Nc2ccc(F)cc2)S1	12%	2%	11%	-1	4
SMILES	PINK1 modulator	Vif-APOBEC3G blk	Vif-A3F inh	TRPML1 agonist	TRPML1 blocker
CCN1/C(=C/c2cc[n+](CCCS(=O)(=O)[O-])c3ccccc23)Sc2ccccc21	0%	?	?	0	17
CCOC(=O)N1CC=C2C(C#N)=C(N)C(C#N)(C#N)[C@H](c3ccsc3)[C@H]2C1	5%[38.3 µM]	-8%	-10%	5	2
O=C(COc1ccc(Cl)cc1)Nc1ncc([N+](=O)[O-])s1	16µM*	3%	5%	1	12
Cc1c(C(=O)N2CCN(C(C)C)CC2)sc2ncnc(NCc3ccco3)c12	0%	.	.	.	.
CN(C)c1ncc2nc(-c3ccccc3)c(=O)n(-c3ccccc3)c2n1	2%	.	.	.	.
Cc1ccc2nc(NS(=O)(=O)c3ccc(Cl)cc3)c(Nc3ccc(C(=O)O)cc3)nc2c1	0%	-3%	4.5µM*	1	13

Compound activity deposited in PubChem BioAssay by National Center for Advancing Translational Sciences (NCATS).
